What was measured:
Experiment in all cases: DAPPL (digital affinity profiling via proximity ligation, sequencing); 10 mM Tris-HCl pH 7.5, 50 mM NaCl, 1 mM DTT, 4% glycerol, room temperature, 30 min; GST-TFs on glutathione beads, 16-mer random dsDNA library, 0.1% formaldehyde crosslink after washing; high values mean tight binding
Conditions in all cases: protein: recombinant; tags: N-terminal GST; dsDNA, one strand shown
[1] = target: T1, ERF (Homo sapiens, UniProt P50548 1-548)
T1 sequence: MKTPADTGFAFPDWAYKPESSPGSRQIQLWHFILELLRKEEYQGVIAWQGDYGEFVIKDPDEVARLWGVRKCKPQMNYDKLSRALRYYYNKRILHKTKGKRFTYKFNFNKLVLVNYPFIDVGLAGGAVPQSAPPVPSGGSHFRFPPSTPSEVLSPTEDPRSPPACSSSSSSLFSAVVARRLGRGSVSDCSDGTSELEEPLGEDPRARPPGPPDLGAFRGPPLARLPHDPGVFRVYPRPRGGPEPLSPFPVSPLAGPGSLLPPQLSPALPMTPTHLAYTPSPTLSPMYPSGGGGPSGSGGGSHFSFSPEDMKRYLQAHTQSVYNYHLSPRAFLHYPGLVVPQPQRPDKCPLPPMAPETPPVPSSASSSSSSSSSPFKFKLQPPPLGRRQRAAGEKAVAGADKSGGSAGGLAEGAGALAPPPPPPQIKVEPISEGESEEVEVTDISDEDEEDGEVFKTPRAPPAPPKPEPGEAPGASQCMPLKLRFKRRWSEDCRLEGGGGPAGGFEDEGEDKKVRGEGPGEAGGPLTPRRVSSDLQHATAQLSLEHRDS
Outline: (§1)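 Sequencing on an Illumina NextSeq500 followed washing, crosslinking with 0.1% formaldehyde, proximity ligation (BsaI/T4 ligase, 1 h, 37 °C) and PCR amplification of pools that had been incubated for 30 min at room temperature with 200 nmole of a random double-stranded 16-mer DNA library in Tris/NaCl/DTT/glycerol buffer. Each pool held DNA-barcoded human transcription factors, expressed in yeast as GST fusions and captured on glutathione beads, plus a tag-only sample. Binding signal is a hexamer's read frequency for a factor divided by its frequency in the tag-only sample.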

[2] = target: T2, ETV3L (Homo sapiens, UniProt Q6ZN32 1-361)
T2 sequence: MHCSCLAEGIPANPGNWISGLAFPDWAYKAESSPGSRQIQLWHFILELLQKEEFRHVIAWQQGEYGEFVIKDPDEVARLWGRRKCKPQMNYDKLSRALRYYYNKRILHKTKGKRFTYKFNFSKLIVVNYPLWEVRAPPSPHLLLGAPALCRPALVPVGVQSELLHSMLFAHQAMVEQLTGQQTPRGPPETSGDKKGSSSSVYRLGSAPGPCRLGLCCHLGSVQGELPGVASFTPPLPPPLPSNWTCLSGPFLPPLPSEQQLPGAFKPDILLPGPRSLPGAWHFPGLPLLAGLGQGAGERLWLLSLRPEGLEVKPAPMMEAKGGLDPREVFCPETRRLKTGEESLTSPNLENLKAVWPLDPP
Outline: as §1

[3] = target: T3, ETS2 (Homo sapiens, UniProt P15036 1-469)
T3 sequence: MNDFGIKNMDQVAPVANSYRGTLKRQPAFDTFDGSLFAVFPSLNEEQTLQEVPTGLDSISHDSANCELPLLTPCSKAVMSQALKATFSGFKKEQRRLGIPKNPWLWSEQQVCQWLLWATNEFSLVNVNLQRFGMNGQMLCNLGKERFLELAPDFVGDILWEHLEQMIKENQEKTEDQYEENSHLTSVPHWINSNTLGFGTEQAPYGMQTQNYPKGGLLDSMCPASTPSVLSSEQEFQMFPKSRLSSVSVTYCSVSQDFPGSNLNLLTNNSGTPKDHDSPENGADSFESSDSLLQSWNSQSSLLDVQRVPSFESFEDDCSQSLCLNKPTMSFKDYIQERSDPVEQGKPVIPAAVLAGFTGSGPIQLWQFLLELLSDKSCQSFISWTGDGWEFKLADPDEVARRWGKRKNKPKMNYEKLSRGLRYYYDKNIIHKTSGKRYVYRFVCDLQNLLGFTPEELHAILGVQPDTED
Outline: as §1

[4] = target: T4, SPDEF (Homo sapiens, UniProt O95238 1-335)
T4 sequence: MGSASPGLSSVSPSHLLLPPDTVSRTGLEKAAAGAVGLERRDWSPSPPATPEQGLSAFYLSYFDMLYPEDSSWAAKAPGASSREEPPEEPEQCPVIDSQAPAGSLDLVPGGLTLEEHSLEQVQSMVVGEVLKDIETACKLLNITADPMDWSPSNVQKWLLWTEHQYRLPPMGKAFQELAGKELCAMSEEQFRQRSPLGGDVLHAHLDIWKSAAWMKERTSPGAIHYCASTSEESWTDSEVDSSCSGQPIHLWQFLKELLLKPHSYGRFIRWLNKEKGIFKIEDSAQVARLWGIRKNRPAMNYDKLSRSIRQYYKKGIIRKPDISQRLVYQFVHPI
Outline: as §1

[5] = target: T5, ETV7 (Homo sapiens, UniProt Q9Y603 1-341)
T5 sequence: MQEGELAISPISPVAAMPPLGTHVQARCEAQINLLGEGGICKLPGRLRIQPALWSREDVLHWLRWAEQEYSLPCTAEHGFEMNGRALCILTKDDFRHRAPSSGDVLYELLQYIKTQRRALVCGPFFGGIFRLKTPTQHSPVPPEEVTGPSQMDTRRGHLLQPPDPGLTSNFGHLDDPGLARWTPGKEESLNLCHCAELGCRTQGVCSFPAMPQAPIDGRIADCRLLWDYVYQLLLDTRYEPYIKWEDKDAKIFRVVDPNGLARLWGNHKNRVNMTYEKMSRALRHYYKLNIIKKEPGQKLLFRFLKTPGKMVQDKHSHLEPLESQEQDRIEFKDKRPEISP
Outline: as §1

[6] = target: T6, ELF5 (Homo sapiens, UniProt Q9UKW6-2 1-255)
T6 sequence: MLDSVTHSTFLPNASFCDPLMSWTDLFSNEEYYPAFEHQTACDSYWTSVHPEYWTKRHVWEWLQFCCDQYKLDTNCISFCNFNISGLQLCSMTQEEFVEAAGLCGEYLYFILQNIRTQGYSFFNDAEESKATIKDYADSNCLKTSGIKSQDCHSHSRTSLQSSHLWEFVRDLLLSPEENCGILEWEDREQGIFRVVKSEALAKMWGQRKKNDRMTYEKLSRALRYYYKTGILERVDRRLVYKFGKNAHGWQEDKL
Outline: as §1

[7] = target: T7, ETV3 (Homo sapiens, UniProt P41162-2 1-143)
T7 sequence: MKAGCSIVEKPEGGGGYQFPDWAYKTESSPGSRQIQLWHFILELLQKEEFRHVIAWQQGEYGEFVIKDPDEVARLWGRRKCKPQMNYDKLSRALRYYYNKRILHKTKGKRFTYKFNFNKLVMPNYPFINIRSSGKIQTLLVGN
Outline: as §1

[8] = target: ETV6 (Homo sapiens, UniProt P41212 1-452)
Sequence of ETV6 (P41212 whole entry): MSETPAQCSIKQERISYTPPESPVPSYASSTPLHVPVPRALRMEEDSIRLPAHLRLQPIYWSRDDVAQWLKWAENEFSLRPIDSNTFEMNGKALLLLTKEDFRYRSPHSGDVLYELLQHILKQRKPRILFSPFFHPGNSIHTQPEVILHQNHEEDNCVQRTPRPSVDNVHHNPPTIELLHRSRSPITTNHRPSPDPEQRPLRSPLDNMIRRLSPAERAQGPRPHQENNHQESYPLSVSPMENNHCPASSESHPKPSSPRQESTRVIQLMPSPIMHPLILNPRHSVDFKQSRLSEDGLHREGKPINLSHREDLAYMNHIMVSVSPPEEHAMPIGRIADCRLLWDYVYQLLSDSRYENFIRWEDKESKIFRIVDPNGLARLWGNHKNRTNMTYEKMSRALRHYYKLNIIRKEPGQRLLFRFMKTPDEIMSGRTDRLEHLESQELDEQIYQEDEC
Outline: as §1

| Sequence | binding signal [1] | binding signal [2] | binding signal [3] | binding signal [4] | binding signal [5] | binding signal [6] | binding signal [7] | binding signal [8] |
| --- | --- | --- | --- | --- | --- | --- | --- | --- |
| GCTATT | 1.37 fold enrichment (6-mer frequency, TF over GST control) | 1.34 fold enrichment (6-mer frequency, TF over GST control) | 1.25 fold enrichment (6-mer frequency, TF over GST control) | 1.2 fold enrichment (6-mer frequency, TF over GST control) | 1.34 fold enrichment (6-mer frequency, TF over GST control) | 1.33 fold enrichment (6-mer frequency, TF over GST control) | 1.25 fold enrichment (6-mer frequency, TF over GST control) | 1.35 fold enrichment (6-mer frequency, TF over GST control) |
| AACCAA | 1.25 fold enrichment (6-mer frequency, TF over GST control) | 1.15 fold enrichment (6-mer frequency, TF over GST control) | 1.23 fold enrichment (6-mer frequency, TF over GST control) | 1.21 fold enrichment (6-mer frequency, TF over GST control) | 1.2 fold enrichment (6-mer frequency, TF over GST control) | 1.16 fold enrichment (6-mer frequency, TF over GST control) | 1.18 fold enrichment (6-mer frequency, TF over GST control) | 1.29 fold enrichment (6-mer frequency, TF over GST control) |
| TCGACC | 1.31 fold enrichment (6-mer frequency, TF over GST control) | 1.33 fold enrichment (6-mer frequency, TF over GST control) | 1.24 fold enrichment (6-mer frequency, TF over GST control) | 1.37 fold enrichment (6-mer frequency, TF over GST control) | 1.21 fold enrichment (6-mer frequency, TF over GST control) | 1.28 fold enrichment (6-mer frequency, TF over GST control) | 1.27 fold enrichment (6-mer frequency, TF over GST control) | 1.3 fold enrichment (6-mer frequency, TF over GST control) |
| CTCAAT | 1.22 fold enrichment (6-mer frequency, TF over GST control) | 1.36 fold enrichment (6-mer frequency, TF over GST control) | 1.21 fold enrichment (6-mer frequency, TF over GST control) | 1.21 fold enrichment (6-mer frequency, TF over GST control) | 1.16 fold enrichment (6-mer frequency, TF over GST control) | 1.27 fold enrichment (6-mer frequency, TF over GST control) | 1.2 fold enrichment (6-mer frequency, TF over GST control) | 1.23 fold enrichment (6-mer frequency, TF over GST control) |
| TCCTAT | 1.56 fold enrichment (6-mer frequency, TF over GST control) | 1.5 fold enrichment (6-mer frequency, TF over GST control) | 1.65 fold enrichment (6-mer frequency, TF over GST control) | 1.72 fold enrichment (6-mer frequency, TF over GST control) | 1.53 fold enrichment (6-mer frequency, TF over GST control) | 1.56 fold enrichment (6-mer frequency, TF over GST control) | 1.64 fold enrichment (6-mer frequency, TF over GST control) | 1.66 fold enrichment (6-mer frequency, TF over GST control) |
| TGAACA | 1.27 fold enrichment (6-mer frequency, TF over GST control) | 1.31 fold enrichment (6-mer frequency, TF over GST control) | 1.18 fold enrichment (6-mer frequency, TF over GST control) | 1.22 fold enrichment (6-mer frequency, TF over GST control) | 1.21 fold enrichment (6-mer frequency, TF over GST control) | 1.26 fold enrichment (6-mer frequency, TF over GST control) | 1.25 fold enrichment (6-mer frequency, TF over GST control) | 1.21 fold enrichment (6-mer frequency, TF over GST control) |
